# This is a sample that favours compounds with a hit; in the whole collection about 19% have one here.
# DT40 TDP1 CPT – DT40-hTDP1 cell growth loss with CPT; Potency, µM (top dose mostly 46.2 µM), for the others: at the top dose activity change, negative = growth inhibition, hits mostly inhibitors; hit rate 12% among 420,000; chicken DT40 Tdp1-/-;hTDP1 cells + 20 nM CPT, ATP luminescence, 48 h; also: potency is read from the fitted curve at half-maximal effect; nearly all actives have a fitted effect of over 55% in size
#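 Chicken DT40 Tdp1-/- cells stably complemented with human TDP1 were seeded at 400 cells/well in medium containing 20 nM camptothecin, exposed to pin-transferred compounds, and grown at 37 °C for at least 48 hr. Viability was read as ATP luminescence.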
# IL-1B inflam inh – blocks inflammasome-driven IL-1 beta release. THP-1 LPS/ATP IL-1B secretion, AlphaLISA, 16 h; active compounds read low. activity change, % at 57.5 µM. hit rate 4.7% among 360,000. AID 743279; in the data active = activity change below about -50%; inconclusive = mostly about -30% to -49%
#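 Secreted IL-1B measured by AlphaLISA bead assay after 16 h compound exposure of THP-1 cells; compounds (final up to 57.5 uM) added 1 h before LPS (250 ng/mL) and ATP (1.25 mM) stimulation; lower signal means less secretion.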
# DT40 TDP1 no CPT – qHTS for Inhibitors of human tyrosyl-DNA phosphodiesterase 1 (TDP1): qHTS in cells in absence of CPT; hit rate 15% among 420,000; AID 686978, 2013; Potency, µM (highest dose often 46.2 µM), for inactives: at the highest dose activity change, negative = growth inhibition, usual class: inhibitors; DT40 Tdp1-/- hTDP1 cells, no CPT, ATP luminescence, 48 h; also: potency is read from the fitted curve at half-maximal effect; nearly all actives have a fitted effect of over 55% in size
#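 Chicken DT40 Tdp1-/- cells stably complemented with human TDP1 were seeded at 400 cells/well with DMSO in place of 20 nM camptothecin. After compound pinning, cells grew at least 48 hr at 37 °C; viability read by CellTiter-Glo luminescence.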
# HT1080NT lethal – kills 2HG-producing HT-1080-NT fibrosarcoma cells. HT-1080-NT fibrosarcoma viability, CellTiter-Glo ATP luminescence, 48 h. Potency, µM (series often up to 46.1 µM), for inactives: at the top dose activity, negative = less viability, actives largely listed as cytotoxic. hit rate 1.6% among 360,000;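 also: NT is the 2HG producing partner of a matched IDH1 knockdown line; potency is read from the fitted curve at half-maximal effect; 0% = DMSO-treated cells and -100% = media-only wells without cells; nearly all actives have a fitted effect of over 55% in size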
#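 A 48-hour cytotoxicity screen used HT-1080-NT cells plated 2 hours before compound delivery. ATP-based CellTiter-Glo luminescence measured viability, normalized to DMSO and no-cell controls.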
# HT1080 IDH1KD tx – toxicity to HT-1080 IDH1 knockdown cells (counter line) | hit rate 2% among 360,000 | AID 686971 | Potency, µM (series often up to 46.1 µM), for the others: at the top dose activity, negative = toxicity, hits mostly cytotoxic | HT-1080 IDH1 knockdown viability, ATP luminescence, 48 h;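 also: potency is read from the fitted curve at half-maximal effect; 0% = DMSO wells and -100% = cell-free medium wells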
#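 IDH1KD HT-1080 cells, 750/well, RPMI + 5% FBS; compound pinned after 2 h settling; 48 h, 37 °C; CellTiter-Glo luminescence; % activity normalised to DMSO and no-cell wells; curves fitted, classed by r2 and efficacy.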
# * hit, by the source's call; i = inactive; ? = inconclusive; nt = no result shown; [ ] = dose if it differs, or a comment. Unless noted, calls follow the shape of the dose curve; as a rule, active = well fitted curve in the direction sought with a large enough effect; inconclusive = small, poorly fitted or top-dose-only effect, or another doubt; inactive = no such curve, though single readings can be large; an effect the other way counts as inactive or inconclusive. Unless noted, % is scaled to controls: 0 for no effect and ±100 for the full control effect.
SMILES,DT40 TDP1 CPT,IL-1B inflam inh,DT40 TDP1 no CPT,HT1080NT lethal,HT1080 IDH1KD tx
CCN(CC(=O)Nc1c(F)cccc1F)C(=O)c1ccc(C)c(S(=O)(=O)N2CCCCC2)c1,-26.2%,-20.5,-22.8%,2.5%,-2.4%
N=c1c(S(=O)(=O)c2ccc(Br)cc2)cc2c(=O)n3ccccc3nc2n1Cc1ccco1,9.2µM*,?,6.51µM*,-5.5%,-2.0%
O=C(Nc1ccccc1F)Nc1cccnc1Cl,?,-10.3,?,-0.8%,-4.6%
CC1CC(C)C(=O)C(C(CC2CC(=O)NC(=O)C2)OC(=O)CC(=O)c2ccccc2)C1 (stereo not given),0.366µM*,3.5,0.411µM*,?,?
CC1CCN(C(=O)Cn2cnc3c2c(=O)n(C)c(=O)n3C)c2ccccc2S1 (stereo not given),?,62.6,18.4µM*,-0.4%,-2.3%
Cc1ccc(C(=O)CC2(O)C(=O)N(Cc3ccc4c(c3)OCO4)c3ccccc32)cc1 (stereo not given),?,-11.3,?,-22.9%,-22.0%
C[C@@H](c1ccccc1)N1C[C@@H](COCc2ccccc2)Oc2cc(N3CC[C@@H](O)C3)ccc2S1(=O)=O,?,-16.9,?,?,?
O=C(CC1(O)C(=O)N(Cc2ccc3c(c2)OCO3)c2ccccc21)c1ccccc1 (stereo not given),3.66µM*,-9.7,5.8µM*,-17.8%,-21.9%
CCOc1ccccc1NC(=O)c1c(NC(=O)COc2ccccc2)sc2c1CCCC2,-4.6%,nt,-26.4%,nt,nt
COc1cc(C=C(c2nc3ccccc3s2)c2nc3ccccc3s2)cc(OC)c1O,23.1µM*,-82.5*,?,-25.8%,-22.9%
COc1ccc(C2c3c(-c4ccccc4O)n[nH]c3C(=O)N2CCc2ccccc2)cc1 (stereo not given),?,nt,16.4µM*,nt,nt
CC(=O)c1cccc(NC(=O)c2ccccc2OCc2ccc(F)cc2)c1,-28.5%,32.8,-28.3%,-5.3%,-25.6%
CCOc1ccc(N/C(C)=C/C(=O)c2ccc3c(c2)OCCO3)cc1,-20.8%,-76.9*,?,20.9%,-13.9%
CC(=O)CCC(=O)N1CCC(n2nccc2NC(=O)c2ccccc2C)CC1,-12.7%,15.6,0.0%,-0.6%,-2.0%
Cc1cc(C)cc(N2C(=O)CC(Sc3ncn[nH]3)C2=O)c1 (stereo not given),2.59µM*,-3.4,1.46µM*,-7.8%,-1.6%
Cc1ccc(C(=O)NCCN2CCOCC2)cc1,-0.6%,8.4,6.9%,3.2%,-3.1%[9.24 µM]
Cc1cccc(-c2cc(C(=O)Nc3cccnc3)c3ccccc3n2)c1,20.6µM*,13.6,?,-1.7%,-15.5%
COC(=O)c1ccc(C(=O)NC(=S)Nc2nc3c(s2)CCCC3)cc1,?,29.2,16.4µM*,-0.6%,0.3%
C=CCOc1ccc(Br)cc1CNCCO,-3.7%,-54.8*,-21.2%,21.6%,13.2%
CCOC(=O)N1CCC(N2CCN(c3cc(C)ccc3C)CC2)CC1,29.1µM*,-7.3,?,1.5%,-28.1%
COc1ccc(C(=O)N/C(=C\c2cn(S(=O)(=O)N(C)C)c3ccccc23)C(=O)N2CCCC2)cc1,?,7.6,-34.9%,-14.1%,-13.4%
O=C(COc1nsnc1N1CCOCC1)N/N=C/c1ccccc1O,4.61µM*,48.2,2.59µM*,?,14.6µM*
CN1CCN(c2nc(C(N)=O)cc(-c3ccccc3)n2)CC1,-5.2%,-57.4*,-23.5%,3.6%,0.2%
COc1ccc(C(C)(C)C)cc1NS(=O)(=O)c1cccc2cccnc12,25.9µM*,?,18.4µM*,-10.5%,-0.7%
CCCN(CC(=O)Nc1cc(Cl)ccc1Cl)C(=O)c1ccc2n[nH]nc2c1,3.0%,-26.7,1.3%,-6.5%,-1.5%
SMILES,DT40 TDP1 CPT,IL-1B inflam inh,DT40 TDP1 no CPT,HT1080NT lethal,HT1080 IDH1KD tx
Cc1cc(N/N=C/c2ccc([N+](=O)[O-])o2)nc2ccccc12,18.4µM*,-25.4,18.4µM*,-12.0%,-13.7%
COc1cccc(NC(=O)C2CC(=O)N(Cc3ccco3)C2)c1 (stereo not given),3.3%,55.8,21.4%,-0.9%,-2.0%
CCn1c(N2CCN(CC(=O)Nc3cccc(C)c3C)CC2)nc2ccccc21,-22.9%,-17.0,20.6µM*,1.2%,-0.6%
O=C(CNC(=O)C12CC3CC(CC(C3)C1)C2)NC1=NCCS1,?,6.7,?,3.2%,-3.9%
COC(=O)[C@]1(Cc2ccccc2)N[C@H](c2ccc(-c3ccc(Cl)c(Cl)c3)cc2)[C@@H]2C(=O)N(C)C(=O)[C@@H]21,18.4µM*,-25.1,18.4µM*,0.9%,-12.9%
CC(C)(C)NC(=O)CN(C(=O)CS(=O)CC(=O)Nc1ccc(F)cc1)c1ccc(Cl)cc1 (stereo not given),-16.6%,-1.7,-11.0%,4.4%,4.4%
C#CCN1C(=O)C(O)(CC(=O)c2ccc(OC)c(OC)c2)c2cc(Br)ccc21 (stereo not given),4.61µM*,nt,6.51µM*,nt,nt
CCOc1ccc(NC(=O)c2cnn3c2NC(C)=C(C(=O)Nc2ccc(Cl)cc2)C3c2ccc(OC)c(OC)c2)cc1 (stereo not given),23.1µM*,nt,10.3µM*,nt,nt
O=C1c2ccccc2C(c2nnnn2Cc2ccccc2)N1Cc1cccnc1 (stereo not given),2.5%,28.3,-23.9%,14.2%,8.9%
COC(=O)c1cc(NC2c3ccccc3C(=O)N2Cc2ccco2)cc(C(=O)OC)c1 (stereo not given),-7.0%,3.7,2.1%,15.1%,3.0%
O=C(NCC(c1cccnc1)N1CCN(c2ccccc2F)CC1)C1CCCCC1 (stereo not given),?,6.8,10.3µM*,3.0%,-0.2%
COc1ccc(CCNC(=O)C2CCN(c3nc4ccccc4nc3C(F)(F)F)CC2)cc1OC,23.1µM*,nt,18.4µM*,nt,nt
Cc1nn(Cc2ccc([N+](=O)[O-])cc2)c(=O)n1N(C)c1ncc(C(F)(F)F)cc1Cl,?,-2.8,11.2µM*,-18.9%,-15.3%
CCC1Oc2ccc(C)cc2N(CC(=O)N(Cc2cccnc2)Cc2cccc(F)c2)C1=O (stereo not given),18.4µM*,-11.6,?,-14.1%,-9.6%
O=C(Nc1nc2c(F)cccc2s1)c1ccc(S(=O)(=O)N2CCOCC2)cc1,?,nt,-4.0%,nt,nt
COc1ccc(-c2csc(=Nc3c(C)n(C)n(-c4ccccc4)c3=O)n2C(C)(C)C)cc1,-2.3%,-5.9,-8.6%,-0.6%,-3.9%
Cc1cc(C)cc(CSc2ccc(S(=O)(=O)N3CCCC3)cn2)c1,?,12.8,?,-1.8%,-5.6%
Cc1c(Cl)cccc1NC(=O)c1ccccc1-c1ccccc1C(=O)O,2.5%,31.4,-0.1%,8.7%,-7.1%
CCc1ccc(NC(=O)C(=O)NCC(c2cccnc2)N2CCN(c3ccc(F)cc3)CC2)cc1 (stereo not given),?,nt,3.66µM*,nt,nt

# Bioassay records deposited in PubChem by National Center for Advancing Translational Sciences (NCATS).
